High-throughput results (PubChem)
Sfp inh – qHTS Assay for Inhibitors of Bacillus subtilis Sfp phosphopantetheinyl transferase (PPTase) | 4'-phosphopantetheinyl transferase ffp (Bacillus subtilis), Q9F4F7 | Biochemical Sfp PPTase activity, qHTS | Potency, µM, actives largely listed as inhibitors | 310,000 tested, 3.5% active;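 also: the enzyme is Sfp with the accession as filed and its product quenches rhodamine fluorescence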
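With Hepes-Na pH 7.6 buffer containing 10 mM MgCl2, Sfp (15 nM) modified BHQ-2-YbbR (12.5 uM) using rhodamine-CoA (5 uM). Two reads 30 minutes apart at 525/598 nm yielded each well's rate.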
VDR inh – Inhibitors of the vitamin D receptor (VDR): qHTS | VDR-SRC2-3 peptide fluorescence polarization, 2 h | Potency, µM, most hits filed as inhibitors | 400,000 tested, 0.93% active
Target sequence (P11473 whole entry, looked up): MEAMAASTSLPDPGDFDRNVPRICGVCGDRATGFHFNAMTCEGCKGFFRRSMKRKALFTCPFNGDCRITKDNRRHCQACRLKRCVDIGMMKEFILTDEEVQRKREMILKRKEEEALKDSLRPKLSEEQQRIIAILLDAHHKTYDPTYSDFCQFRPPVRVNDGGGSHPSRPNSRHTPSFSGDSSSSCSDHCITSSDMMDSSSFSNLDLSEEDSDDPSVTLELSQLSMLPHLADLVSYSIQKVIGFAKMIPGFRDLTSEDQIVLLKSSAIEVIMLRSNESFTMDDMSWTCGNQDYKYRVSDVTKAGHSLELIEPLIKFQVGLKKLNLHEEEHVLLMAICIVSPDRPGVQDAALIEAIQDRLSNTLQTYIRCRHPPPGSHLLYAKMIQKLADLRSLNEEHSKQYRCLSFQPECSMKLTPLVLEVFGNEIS
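The screen uses fluorescence polarization to detect compounds that interfere with recruitment of the SRC2-3 coactivator peptide to VDR; plates are read after 2 h at room temperature.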
12-LOX inh – Primary qHTS assay for inhibitors of human arachidonate 12S-lipoxygenase (ALOX12): Round 2; Polyunsaturated fatty acid lipoxygenase ALOX12 (Homo sapiens), P18054; purified 12hLO, xylenol orange hydroperoxide absorbance; Potency, µM (titrated, usually from 108 µM), usual class: inhibitors; 580,000 tested, 1.1% active
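Purified human 12hLO (150 nM final) in 25 mM Hepes, 0.01% Triton X-100, pH 7.0 was preincubated 15 min at room temperature with compound. Then 40 uM arachidonic acid was added, 30 min. Hydroperoxide was read by Fe-XO absorbance ratio 573/405 nm.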
PLK1 PBD block – qHTS for Inhibitors of PLK1-PDB (polo-like kinase 1 - polo-box domain): Primary Screen | Plk1 PBD binding of FITC phosphopeptide, fluorescence polarization | Potency, µM, usual class: inhibitors | 360,000 tested, 2.8% active | Serine/threonine-protein kinase PLK1 (Homo sapiens), P53350; also: series mostly up to about 57 µM; nearly all actives have a fitted effect of over 65% in size
Numbers stand for hits; - = inactive; ? = inconclusive; . = not tested or not shown; ! = a repeat was not active. Compounds with a hit are over-represented: about 4.2% of the library has one in this group of screens. Calls follow the shape of the dose curve; as a rule, active = well fitted curve in the direction sought with a large enough effect; inconclusive = small, poorly fitted or top-dose-only effect, or another doubt; inactive = no such curve, though single readings can be large; an effect the other way counts as inactive or inconclusive.

SMILES	Sfp inh	VDR inh	12-LOX inh	PLK1 PBD block
COc1ccc(-n2c(SC(C)C(=O)Nc3ncc(Cl)cc3Cl)nc3ccccc32)cc1 (stereo not given)	-	-	-	-
NC(=O)CCC(NS(=O)(=O)c1ccc(Cl)cc1)C(=O)NCC1CCCCC1 (stereo not given)	-	?	?	10.6µM
Cc1ccc(C(=O)N2CCC(OC3CCN(C)CC3)CC2)s1	.	.	-	.
CC(=O)N1c2ccccc2Sc2ccccc21	-	-	-	-
OCc1cnc(SCc2ccccc2F)n1Cc1ccc(F)cc1	.	-	-	.
Cc1cc(C)cc(Oc2ccc(C(F)(F)F)cc2C#N)c1	-	-	-	-
CCN(C(=O)CN1C(=O)COc2ccc(S(=O)(=O)N3CCCCCC3)cc21)c1cccc(C)c1	-	?	-	24µM
O=C(O)c1ccc(/C=N/Nc2nc3ccccc3[nH]2)cc1	-	-	-	-
CC1=C(\C=C/C(C)=C/C=C\C(C)=C\C(=O)O)C(C)(C)CCC1	-	18µM	?	.
c1ccc(CNCc2cccc(Oc3nnnn3-c3ccccc3)c2)cc1	.	.	-	.
c1ccc(CNc2c(-c3cccc(SC4CCCCC4)c3)nc3ccccn23)cc1	.	-	14.1µM	-
Cc1cccnc1Nc1nc(-c2ccccc2)cs1	50.1µM	-	-	-
S=C1NC(c2cccs2)=CC(c2ccc(Br)cc2)N1 (stereo not given)	-	?	39.8µM	?
CCOC(=O)C1=C(C)Nc2ccc(C)cc2S1	50.1µM	?	?	?
OCc1nn2c(c1Br)NC(c1ccccc1)CC2C(F)(F)F (stereo not given)	-	?	-	7.5µM
CCc1ccc(OCC(=O)Nc2ccc3c(c2)c2ccccc2n3CC)c(Br)c1	.	-	-	.
CCc1cccc(C)c1NC(=O)C(CC)CC	.	.	-	.
COCCn1c(COc2ccccc2-c2ccccc2)n[nH]c1=S	.	.	28µM	.
O=C(NCC1CCCO1)c1ccc2c(c1)N(Cc1ccccc1)C(=O)CS2 (stereo not given)	-	-	-	30µM
O=C(NCc1ccco1)C(c1ccco1)N(Cc1cccs1)C(=O)Cn1nnc2ccccc21 (stereo not given)	-	-	?	-
CCOc1cccc2c1OC1(C)CC2NC(=O)N1c1ccc(OC)cc1 (stereo not given)	-	-	-	13.4µM
O=C(Cn1c(O)c(N=NC(=O)c2ccncc2)c2ccccc21)Nc1ccccc1	-	-	-	-
CC(C)(C)c1cc(C(F)(F)F)c(C#N)c(=O)[nH]1	-	-	?	-
O=C(CCS(=O)(=O)c1cc2c3c(c1)CCN3C(=O)CC2)Nc1ccc(F)c(Cl)c1	.	.	14µM	.
FC(F)Oc1ccc(-c2csc(NNC3=NCCCCC3)n2)cc1	22µM	?	?	3.8µM
SMILES	Sfp inh	VDR inh	12-LOX inh	PLK1 PBD block
COC(=O)c1ccc(OC(=O)C2CC(=O)N(c3cccc(C)c3)C2)cc1 (stereo not given)	-	?	-	-
CCOC(=O)c1c(NC(=O)Cn2c(C)nc3ccccc32)sc2c1CCC2	-	-	-	-
CC(C)(OC(=O)NC(=O)C(F)(F)F)C(C)(C)OC(=O)NC(=O)C(F)(F)F	-	-	-	-
COC(=O)c1ccc(/C=C/C(=O)C23CC4CC(CC(C4)C2)C3)cc1	.	.	-	.
COCCn1c(SCC(=O)Nc2cccc(S(N)(=O)=O)c2)nc2cc(Cl)ccc2c1=O	-	?	-	7.52µM
N#C/C(=C(/O)c1ccc2c(c1)OCO2)c1nc2cc(C(F)(F)F)ccc2s1	-	-	-	?
COc1ccc(C(=O)CSC#N)cc1OC	-	?	-	24µM
CCOc1ccc2c(c1)cc(C(=O)NC1CCCC1)n2C	.	.	-	.
CN(Cc1ccccc1)c1nc(-c2cccc([N+](=O)[O-])c2)nc2ccccc12	-	?	-	26.7µM
COc1ccc(N(C(=O)c2cnccn2)C(C(=O)NCc2ccccc2)c2ccc(O)cc2)cc1 (stereo not given)	-	-	?	-
CCOc1ccccc1C(=O)N/N=C/c1cccc2cccnc12	89µM	-	-	-
O=C(OCC(=O)N(CCc1ccccc1)Cc1ccccc1)c1ccc(F)c(S(=O)(=O)N2CCOCC2)c1	.	-	-	-
CC(C)=NNc1nc(-c2ccccc2)c(C)s1	56µM	-	-	21µM
Cc1cc(C)c(C#N)c(Oc2ccccc2)n1	-	-	-	-
CCOC(=O)C1CCN(S(=O)(=O)c2ccc(CC)cc2)CC1	-	39.8µM	-	8.44µM
O=C1NC2(CCC3(CC2)OCCO3)NN1c1ccccc1	-	-	?	-
C[N+](C)(C)CCN(Cc1ccc(Cl)cc1)c1ccccn1	-	-	16µM	-
CNC(=O)[C@@H]1C[C@H](Oc2ccccc2)CN1C(=O)c1cc2ccccc2[nH]1	.	.	-	.
CCc1nnc(NC(=O)c2cc(C)nc3ccccc23)s1	-	-	-	-
O=C(O)CCCCCCCCCCCc1ccccc1	-	-	-	24µM
COc1ccc(C(=O)C(C)OC(=O)CN2C(=O)c3ccccc3C2=O)cc1 (stereo not given)	.	-	-	-
O=C(Cc1ccc(Cl)cc1)N1CCN(c2ccccc2O)CC1	.	.	32µM	.
CC1=C(/C=C/C(=O)O)C(C)(C)CCC1	-	-	-	-
CCOc1ccc(NS(=O)(=O)c2cc(C(=O)Nc3ccc4oc(C)nc4c3)ccc2Cl)cc1	.	.	-	.
CC(=O)Oc1ccc(C(=O)Nc2nnc(C)s2)cc1	-	-	-	-
SMILES	Sfp inh	VDR inh	12-LOX inh	PLK1 PBD block
Cc1ccc(S(=O)(=O)N[C@H](C(=O)OCC(=O)NC(=O)Nc2ccc3c(c2)OCCO3)C(C)C)cc1	-	-	-	-
COC(=O)c1cccc(NC(=S)N2CCCCC2)c1	-	-	-	-
O=C(Nc1nnc(C2=COCCO2)o1)c1ccc(Cl)cc1	-	-	40µM	-
CC(C)N1C[C@H](O)C[C@H]1c1nnc2n1CCN(C(=O)c1ccc3ncccc3c1)C2	.	.	-	.
Clc1ccccc1C1(c2ccnc(NCCc3cccnc3)n2)CCNCC1	.	.	20µM	.
COc1ccccc1C1CCN(Cc2ccc3ccccc3c2)CC1	-	-	14µM	-
COc1ccc(-c2noc(CSc3nc(C4CC4)n(-c4ccccc4)n3)n2)cc1	.	.	-	.
